MEP2 TOR yeast – modulators of TOR pathway MEP2-GFP in S. cerevisiae; S. cerevisiae MEP2-GFP strain, flow cytometry GFP, 3 h; 100% = DMSO control level; GFP response vs DMSO, % at 10 µM; 330,000 tested, 0.51% active; AID 2016;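 active means GFP response versus DMSO above a set limit, roughly screen mean plus 3 SD, cut at about 180% in these data; inconclusive means fewer than 70 cells counted for a yeast strain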;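 further: median GFP fluorescence of the barcode-gated MEP2-GFP cells per well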
AGP1 TOR yeast – yeast TOR pathway AGP1-GFP modulation | S. cerevisiae AGP1-GFP multiplex flow cytometry, 3 h; GFP as percent of DMSO wells | GFP response vs DMSO, % at 10 µM | 320,000 tested, 0.02% active;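 active means GFP response relative to DMSO above a set limit, near screen average plus 3 SD, cut at about 150% in these data; inconclusive means fewer than 70 cells counted for the yeast strain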;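 further: median GFP channel fluorescence of the gated AGP1 strain per well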
Myeloid diff MLP – compounds promoting myeloid differentiation; ER-HoxA9 myeloid progenitors, lysozyme-GFP differentiation, flow cytometry; calls only at 10 µM; 360,000 tested, 1% active; AID 624256;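 active means normalized GFP-positive differentiation at or above the plate's own cutoff, the solvent-only control mean plus 3 SD; inconclusive means no clear call, values can overlap the other calls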;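 further: cells exposed to compound for four days before flow analysis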
LAP4 TOR yeast – alters LAP4-GFP fluorescence in TOR pathway yeast screen. S. cerevisiae LAP4-GFP multiplex, flow cytometry GFP, 3 h; median GFP as percent of DMSO wells. GFP response vs DMSO, % at 10 µM. 320,000 tested, 0.34% active. AID 2023;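 active means GFP response vs DMSO above a set limit, about the screen mean plus 3 SD, cut at about 150% in these data; inconclusive means under 70 cell events counted for the yeast strain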
RPL19A TOR yeast – yeast TOR pathway RPL19A-GFP modulation. 330,000 tested, 0.3% active. S. cerevisiae RPL19A-GFP strain, flow cytometry, 3 h; stronger effect = lower value. AID 2025. percent response vs DMSO, % at 10 µM;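 active means percent response vs DMSO below 50%; inconclusive means fewer than 70 events counted for the yeast strain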;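 further: median channel GFP fluorescence of the barcoded RPL19A-GFP strain; ratio of sample median GFP to plate DMSO average so 100% = DMSO; lower means less RPL19A-GFP as with rapamycin TOR inhibition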
CIT2-GFP yeast – yeast TOR pathway CIT2-GFP modulation | 320,000 tested, 0.065% active | GFP response vs DMSO, % at 10 µM | S. cerevisiae CIT2-GFP strain, flow cytometry, 3 h; 100 means same as DMSO wells | AID 2029;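 active means GFP response relative to DMSO above a set limit, near the screen mean plus 3 SD, cut at about 150% in these data; inconclusive means Fewer than 70 cells measured for a yeast strain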;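 further: ratio of well median GFP fluorescence to mean of DMSO wells on the plate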
The depositor's hits bear a star; i = inactive; ? = inconclusive; nt = not tested or not shown; + = active, no number; [ ] = another dose, or the depositor's remark. Sampled rows, rich in hits. Any-hit rate of the full collection: about 1.8%.

SMILES | MEP2 TOR yeast | AGP1 TOR yeast | Myeloid diff MLP | LAP4 TOR yeast | RPL19A TOR yeast | CIT2-GFP yeast
COc1ccc(C(C(=O)NCCC(C)C)N(CCO)C(=O)c2snc(C(N)=O)c2N)cc1OC (configuration not stated) | 113 | 107 | i | 99 | 110 | 109
CC(=O)c1cccc(-c2ccnc3c2CC(C(=O)Nc2cccc(N(C)C)c2)O3)c1 (configuration not stated) | nt | nt | i | nt | nt | nt
Cc1nonc1NC(=O)CSc1nc2c(C)cccc2cc1C#N | 99 | 99 | + | 98 | 107 | 102
O=C(Nc1cccc(Cl)c1)OCc1cn(-c2ccccc2)nn1 | 104 | 99 | i | 106 | 100 | 97
CC1(C)CC(=O)C([N+](=O)[O-])=C(NCCCC(=O)O)C1 | 709*[may fluoresce violet] | ? | i | 86 | 26*[may fluoresce violet] | ?
COc1ccc(C(=O)/C=C/c2ccc(OC)c(Cn3nnc4ccccc43)c2)cc1 | 93 | 101 | + | 102 | 100 | 92
COc1ccccc1NC(=S)NCCc1c[nH]c2ccccc12 | 262*[may fluoresce violet] | ? | i | 89 | nt | ?
COc1ccc(NC(=O)CSc2nnc(NC(=O)C3CCC3)s2)c(OC)c1 | 199*[may fluoresce violet] | ? | i | 90 | 46*[may fluoresce violet] | ?
COc1ccccc1NC(=O)c1cc(S(=O)(=O)N2CCCCCC2)ccc1F | 103 | 104 | i | 97 | 101 | 102
CCCc1nnc(NC(=O)CCC(=O)O)s1 | 101 | 103 | i | 101 | 99 | 104
CCN(c1ccccc1)S(=O)(=O)c1ccc(C(=O)Nc2cccc(NC(C)=O)c2)cc1 | 100 | 101 | i | 95 | 105 | 118
Cc1ccc(S(=O)(=O)N2CCOC2CNC(=O)C(=O)NCc2ccncc2)cc1 (configuration not stated) | 89 | 110 | i | 104 | 100 | 114
CCC(CC)c1nnc(NC(=O)c2ccc([N+](=O)[O-])cc2)s1 | 94 | 95 | i | 96 | 100 | 89
Cc1ccc(S(=O)(=O)Nc2nc(C)c(C(=O)NNS(=O)(=O)c3cc(C)ccc3C)s2)cc1 | 241*[may fluoresce violet] | ? | i | 66 | 51 | ?
Nc1c(C(=O)c2ccc(Cl)cc2)sc2nsc(SCCN3CCOCC3)c12 | 105 | 113 | + | 123 | 108 | 102
COc1ccc(NS(=O)(=O)c2cc([N+](=O)[O-])ccc2N/N=C/c2c(C)[nH]c3ccccc23)cc1 | nt | nt | + | nt | nt | nt
COc1cc(C=C2C(=O)c3ccccc3C2=O)ccc1O | 91 | 97 | i | 90 | 103 | 96
O=C(c1ccccn1)N1CCN(S(=O)(=O)c2ccc(F)cc2)CC1 | 107 | 108 | i | 107 | 101 | 102
COc1ccc(C2NCCc3c2[nH]c2ccccc32)cc1COc1ccc(F)cc1 (configuration not stated) | 104 | 100 | + | 94 | 100 | 104
S=c1[nH]nc(-c2ccco2)n1/N=C/C(Cl)=C/c1ccccc1 | 111 | 89 | i | 167* | 90 | 94
COc1cccc2sc(=NC(=O)CS(=O)(=O)c3ccc(F)cc3)n(C)c12 | 108 | 93 | i | 103 | 96 | 92
COC(=O)C1CCN(C(=O)COC(=O)CCc2nc3ccccc3c(=O)[nH]2)CC1 | 199* | 105 | i | 122 | 112 | 100
CCOC(=O)CSc1nc2nc(Cl)c(Cl)nc2[nH]1 | nt | nt | i | nt | nt | nt
Cn1cnc([N+](=O)[O-])c1S(=O)(=O)Nc1ccccc1 | nt | nt | i | nt | nt | nt
COc1ccccc1N1CCN(C(=O)CCc2nnc3ccc(N4CCCC4)nn23)CC1 | 103 | 100 | i | 95 | 96 | 109
SMILES | MEP2 TOR yeast | AGP1 TOR yeast | Myeloid diff MLP | LAP4 TOR yeast | RPL19A TOR yeast | CIT2-GFP yeast
O=C1C2C3C=CC(C3)C2C(=O)N1/N=C/c1ccc(-c2ccccc2[N+](=O)[O-])o1 (configuration not stated) | 108 | 95 | i | 102 | 99 | 105
Cc1ccc(/C=N/NC(=O)CNC(=O)c2ccc(S(=O)(=O)N(C)C)cc2)o1 | 91 | 95 | i | 85 | 103 | 92
Cc1c2ccccc2nc2c(F)c(N(C)C)c(F)c(F)c12 | 88 | 93 | i | 96 | 100 | 96
COc1ccccc1CNC(=O)c1cnccn1 | 186*[may fluoresce violet] | ? | i | 103 | 29*[may fluoresce violet] | ?
Cc1cc(C)c(S(=O)(=O)N2CCN(C(=O)c3c(C)noc3C)CC2)c(C)c1 | 99 | 101 | i | 99 | 98 | 96
Nc1c(C(=O)c2ccccc2)sc2nsc(SCCN3CCCC3)c12 | 107 | 104 | + | 105 | 107 | 99
Nc1cc(=O)[nH]c(SCc2csc(-c3ccccc3)n2)n1 | 92 | 95 | i | 86 | 101 | 97
CC(C)CC(O)(c1ccccc1)C(CN1CCOCC1)c1ccccc1 (configuration not stated) | 378*[may fluoresce violet] | ? | nt | 80 | 22*[may fluoresce violet] | ?
COC(=O)C(NC(=O)c1ccccc1)=C1C=C(C)OC(C)=C1 | 209*[may fluoresce violet] | nt | nt | 101 | 64 | ?
CC(=O)Nc1ccc(-c2ccnc3c2CC(C)(C(=O)NCCC(F)(F)F)O3)cc1 (configuration not stated) | nt | nt | i | nt | nt | nt
COc1ccc(CC(=O)N[C@@H](CCSC)C(=O)N2CCC3(CC2)NCCc2[nH]cnc23)cc1 | 111 | 100 | i | 96 | 103 | 111
CCc1cc(C(=O)NNC(=S)NCC2CCCO2)cs1 (configuration not stated) | 99 | 99 | i | 96 | 93 | 95
CCCCc1nc2sc3c(=O)n(N)cnc3c2c2c1CCC2 | 103 | 100 | i | 95 | 103 | 103
Oc1ccc(C[C@@H]2CNCCN2CC2CCCCC2)cc1 | 82 | 84 | i | 126 | 91 | 91
CCCCOc1cc(C)nc(NCc2ccccc2)n1 | 103 | 87 | i | 88 | 99 | 97
CC1=Nc2cccc3cccc(c23)N1 | 101 | 107 | + | 95 | 102 | 102
CCC(=O)N(Cc1cc2cc(OC)ccc2[nH]c1=O)c1ccccc1OC | nt | nt | i | nt | nt | nt
COc1ccc(N(CC(=O)Nc2ccccc2OC)S(=O)(=O)c2ccc(NC(C)=O)cc2)cc1 | 98 | 106 | + | 82 | 107 | 115
CCOC(=O)C1=C(CSc2nc(-c3ccccc3)ccc2C#N)OC(N)=C(C#N)C1c1ccc(OC)cc1 (configuration not stated) | 92 | 95 | + | 93 | 92 | 87
CCOc1cc(C)c(S(=O)(=O)NC2CC(C)(C)NC(C)(C)C2)cc1C | 99 | 94 | i | 95 | 95 | 91

Bioassay records: PubChem BioAssay, NMMLSC
